Bioassay records as filed in PubChem.
Autofluor 339 = intrinsic fluorescence of library compounds, ex339/em460 – biochemical, MLSMR library, data from DPM-DC assay, artefact control, profiling panel; compound autofluorescence, ex339/em460 nm, NADH buffer; active compounds read high; 1 = no-compound wells, NADH background; fluorescence fold increase at 10 µM; 65,000 compounds, 5.5% hits;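 active = at 10 µM, mean starting fluorescence two-fold or more over control wells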;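 also: signal is the first read of a kinetic run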
WNV NS2B-NS3 inh = inhibitors of WNV NS2B-NS3 protease, primary screen, biochemical, fluorogenic substrate. z-score (no concentration beside the values). fluorogenic substrate Ex360/Em465; active compounds read low. 65,000 compounds, 0.18% hits. AID 577, 2007. Genome polyprotein (West Nile virus), P06935; in the data active = z-score below about -3
M1 antag = antagonists of rat M1 muscarinic receptor. Muscarinic acetylcholine receptor M1 (Rattus norvegicus), P08482. CHO-M1 cells, Fluo-4 calcium, ACh EC80 antagonist mode; active compounds read low. B-score at 10 µM. 64,000 compounds, 3.4% hits. AID 628, 2007;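 active = calcium fluorescence response, raw or row-and-column corrected B-score, differing from the plate sample mean either way at a set confidence level, mostly lower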
Target sequence (P08482 whole entry, looked up): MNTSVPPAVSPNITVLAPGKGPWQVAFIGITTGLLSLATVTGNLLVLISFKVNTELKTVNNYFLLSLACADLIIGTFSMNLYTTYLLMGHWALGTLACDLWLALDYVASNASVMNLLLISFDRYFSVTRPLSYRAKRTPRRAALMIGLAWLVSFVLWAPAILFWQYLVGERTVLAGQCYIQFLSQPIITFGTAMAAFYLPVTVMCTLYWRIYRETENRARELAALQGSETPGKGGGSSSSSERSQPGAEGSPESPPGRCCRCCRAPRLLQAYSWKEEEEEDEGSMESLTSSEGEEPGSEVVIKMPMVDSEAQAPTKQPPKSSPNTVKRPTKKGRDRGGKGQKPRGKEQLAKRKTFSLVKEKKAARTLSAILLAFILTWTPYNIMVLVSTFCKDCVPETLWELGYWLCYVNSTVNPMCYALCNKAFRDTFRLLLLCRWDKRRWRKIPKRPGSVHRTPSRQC
BAP1 block = inhibitors of BAP1 deubiquitinase, primary screen, biochemical, Ub-AMC fluorescence, kinetic | recombinant BAP1, Ub-AMC hydrolysis fluorescence kinetic; active compounds read low | Ubiquitin carboxyl-terminal hydrolase BAP1 (Homo sapiens), Q92560 | calls only at 20 µM | AID 436, 2006 | 72,000 compounds, 0.48% hits;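 active = activity remaining at or below 50% of control, provided the compound also passes the data quality filters; inactive = the rest, including low values that fail the filters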
M1 agonist = M1 muscarinic receptor agonists, primary screen, CHO-M1 cells, Fluo-4 calcium, agonist mode | Muscarinic acetylcholine receptor M1 | Fluo-4 calcium fluorescence; active compounds read high | B-score at 10 µM | 64,000 compounds, 3% hits | AID 626, 2007;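 active = fluorescence rise, raw or as B-score row- and column-corrected plate score, outside the 99.7% band of its plate's samples, either direction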
Abs 340nm = compound light absorbance at 340 nm, profiling panel, artefact control, biochemical, MLSMR library, data from PS, PMK, MK assays; AID 708, 2007; 65,000 tested, under 10 active; fold change at 10 µM; compound absorbance at 340 nm, fold over control;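 active = at 10 µM dose, initial 340 nm absorbance at least 2 fold that of control wells; inactive = change under 2 fold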;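 also: initial absorbance extrapolated from kinetic A340 decline of NADH oxidation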
Large screens that a line does not name were inactive. This is a sample that favours compounds with a hit; in the whole collection about 9.7% have one here.

O=C(NCCCN1CCOCC1)c1cc2c(=O)[nH]c3ccccc3c2s1	Autofluor 339 4.7 (no result: M1 antag, M1 agonist)
CCc1nnc(NC(=O)C2CC(=O)N(c3ccc(C)cc3)C2)s1 (stereo not given)	none
CCOC(=O)c1ccc(N2C(=O)C(O)=C(C(C)=O)C2c2ccc(O)c(OC)c2)cc1 (stereo not given)	none
c1cc(C(c2nnnn2C2CCCCC2)N2CCN3CCCC3C2)ccn1 (stereo not given)	none
CC(=O)NC(CCS(C)(=O)=O)C(=O)Nc1cccc(C(C)=O)c1 (stereo not given)	none
O=C1C2C3c4ccccc4C(CO)(c4ccccc43)C2C(=O)N1c1ccc([N+](=O)[O-])cc1 (stereo not given)	none (no result: Autofluor 339, WNV NS2B-NS3 inh, M1 antag, M1 agonist, Abs 340nm)
Cc1ccccc1N(C)S(=O)(=O)c1ccc2[nH]cc(C(=O)NCC3CCCO3)c(=O)c2c1 (stereo not given)	Autofluor 339 2.1
c1cncc(-c2nc3ccccc3o2)c1	none
CCOC(=O)c1csc(NC(=O)c2ccccc2)n1	none
O=C(OCCN1C(=O)c2cccc([N+](=O)[O-])c2C1=O)C1CCCCC1	none (no result: Autofluor 339, WNV NS2B-NS3 inh, M1 antag, M1 agonist, Abs 340nm)
Cc1ccc(OCC(=O)Nc2ccc(O)c(C(=O)O)c2)cc1C	Autofluor 339 3.3
CSc1ccc(-c2nc(CSCC(=O)N3CCOCC3)c(C)o2)cc1	none
COc1ccc(CC(=O)Nc2ccc(-c3nc4cc(C)ccc4o3)c(O)c2)cc1OC	Autofluor 339 2.19 (not shown: BAP1 block)
CN1C(=O)c2ccccc2N(C)C1c1cccs1 (stereo not given)	Autofluor 339 3.9
O=C(Nc1ccc(Br)cc1)c1ccc2c(c1)C(=O)N(c1ccc([N+](=O)[O-])cc1)C2=O	none (no result: Autofluor 339, WNV NS2B-NS3 inh, M1 antag, M1 agonist, Abs 340nm)
CCCC(=O)Nc1ccc2oc(-c3ccc(OC)c(Br)c3)nc2c1	Autofluor 339 3.67 (not shown: BAP1 block)
CCC(=O)N1CCN(c2ccccc2NC(=O)COc2cccc(C)c2)CC1	none
CC(C)C(=O)Nc1c2c(nc3ccccc13)N(C)CC2	Autofluor 339 2.2 (not shown: BAP1 block)
CC(=O)N1CCC(N(C(=O)Nc2ccc(C)c(C)c2)C2CCCC2)CC1	M1 antag 3
Cc1ccc(-c2noc(CCC(=O)Nc3ccc4c(c3)OCO4)n2)cc1	none
COc1ccc(N2CCN(C(=O)CSc3nnc(CNc4ccccc4)o3)CC2)cc1	M1 agonist -2.5
COCCCn1c(=NC(=O)c2ccc3c(c2)OCO3)c(C#N)cc2c(=O)n3cccc(C)c3nc21	none
Clc1ccccc1OCCn1ccnc1	none
CCOC(=O)c1sc2cccc(F)c2c1N	Autofluor 339 2.7 (not shown: BAP1 block)
CCC(=O)Oc1ccc2c(C)cc(=O)oc2c1C	Autofluor 339 2.13
Cc1ccc(C(=O)Nc2cc(N)ccc2N)cc1	none (no result: Autofluor 339, WNV NS2B-NS3 inh, M1 antag, M1 agonist, Abs 340nm)
C=CCCC(C)(O)C#CCN1CCCCC1 (stereo not given)	none (no result: Autofluor 339, WNV NS2B-NS3 inh, M1 antag, M1 agonist, Abs 340nm)
CCOC(=O)CC1C(=O)NCCN1C(=O)c1cc2c(=O)n3cccc(C)c3nc2s1 (stereo not given)	Autofluor 339 2.1 (not shown: BAP1 block)
CCOC(=O)c1c(C)[nH]c(C(=O)COC(=O)c2ccccc2NC(=O)c2ccco2)c1C	Autofluor 339 3.4 (not shown: BAP1 block)
Cc1cc(NS(=O)(=O)c2ccc(NC(=O)C(C)Oc3ccc4c(C)cc(=O)oc4c3)cc2)no1 (stereo not given)	Autofluor 339 2
Cc1cc(C)c2c(n1)nn1c(N3CCN(c4ccccc4)CC3)cc(C)nc21	Autofluor 339 3.2
Cc1nn(-c2ccc(F)cc2)c2c1cc(C#N)c1nc3ccccc3n12	Autofluor 339 2.5
Cc1ccc(OCC(=O)Nc2ccccc2C)cc1C	none (no result: Autofluor 339, WNV NS2B-NS3 inh, M1 antag, M1 agonist, Abs 340nm)
FC(F)(F)c1cc(-c2ccco2)nc(-n2nnc3ccccc32)n1	Autofluor 339 2.4
COc1ccc(OC)c(NC(=O)COc2ccc(Cl)cc2)c1	none (no result: Autofluor 339, WNV NS2B-NS3 inh, M1 antag, M1 agonist, Abs 340nm)
Oc1ccc(-c2nc(-c3ccc(F)cc3)c(-c3ccncc3)[nH]2)cc1	none (no result: Autofluor 339, WNV NS2B-NS3 inh, M1 antag, M1 agonist, Abs 340nm)
Cc1cc2nn(-c3ccccc3)nc2cc1NC(=O)c1ccc([N+](=O)[O-])cc1Cl	none (no result: Autofluor 339, WNV NS2B-NS3 inh, M1 antag, M1 agonist, Abs 340nm)
